PubChem BioAssay AID1159580 (chemical genetic matrix, 2015)
Hit rate of the full screen: of about 5,500 compounds, about 2,000 (36%) were called active. About 18% were inconclusive and are not listed. Rule as the data show it: active = normalized growth mostly below about 0.91 (no sharp cut-off); inconclusive = no clear call, values can overlap the other calls; inactive = mostly above about 0.92. The list shows a part of the results.

Assay: chemical genetic growth profiling, strain panel (AID 1159580);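 also: tested at 20 µM; growth read once vehicle control cultures reached saturation at 30 °C; 1 = growth at the plate median or of vehicle wells; lower values mean less growth of the strain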
Details: growth OD

Measured: normalized growth

CC1(C)S[C@@H]2[C@H](NC(=O)[C@H](N)c3ccccc3)C(=O)N2[C@H]1C(=O)O
inactive: S. cerevisiae deletion strains, locus YJR043C, strain POL32, active compounds read low 1 | S. cerevisiae deletion strains, locus YJR066W, strain TOR1, active compounds read low 0.981 | S. cerevisiae deletion strains, locus YKL009W, strain mrt4, active compounds read low 1.01 | S. cerevisiae deletion strains, locus YKL068W, active compounds read low 1 | S. cerevisiae deletion strains, locus YKL085W, strain MDH1 (second series), active compounds read low 1.01 | S. cerevisiae deletion strains, locus YKL085W, strain MDH1, active compounds read low 1.01 | S. cerevisiae deletion strains, locus YKL160W, strain elf1, active compounds read low 0.93 | S. cerevisiae deletion strains, locus YKL190W, strain CNB1, active compounds read low 1.01 | S. cerevisiae deletion strains, locus YKR001C, strain vps1, active compounds read low 0.991 | S. cerevisiae deletion strains, locus YKR026C, strain gcn3, active compounds read low 0.972 | S. cerevisiae deletion strains, locus YKR091W, strain srl3, active compounds read low 0.962 | S. cerevisiae deletion strains, locus YLL001W, strain dnm1, active compounds read low 1 | S. cerevisiae deletion strains, locus YLL026W, active compounds read low 0.966 | S. cerevisiae deletion strains, locus YLL041C, strain sdh2, active compounds read low 0.976 | S. cerevisiae deletion strains, locus YLR027C, strain aat2, active compounds read low 0.983 | S. cerevisiae deletion strains, locus YLR039C, strain RIC1, active compounds read low 0.993 | S. cerevisiae deletion strains, locus YLR058C, strain SHM2, active compounds read low 1.01 | S. cerevisiae deletion strains, locus YLR102C, strain apc9, active compounds read low 0.997 | S. cerevisiae deletion strains, locus YLR113W, strain HOG1, active compounds read low 1.04 | S. cerevisiae deletion strains, locus YLR221C, strain rsa3, active compounds read low 1.02 | S. cerevisiae deletion strains, locus YLR258W, strain gsy2, active compounds read low 0.981 | S. cerevisiae deletion strains, locus YLR262C, strain YPT6 (second series), active compounds read low 0.983 | S. cerevisiae deletion strains, locus YLR262C, strain YPT6, active compounds read low 1.08 | S. cerevisiae deletion strains, locus YLR268W, strain sec22, active compounds read low 1.01 | S. cerevisiae deletion strains, locus YLR320W, strain mms22, active compounds read low 1 | S. cerevisiae deletion strains, locus YLR330W, strain CHS5, active compounds read low 1.01 | S. cerevisiae deletion strains, locus YLR342W, strain FKS1 (second series), active compounds read low 1.01 | S. cerevisiae deletion strains, locus YLR342W, strain FKS1, active compounds read low 0.985 | S. cerevisiae deletion strains, locus YLR357W, strain rsc2, active compounds read low 0.928 | S. cerevisiae deletion strains, locus YLR370C, strain arc18, active compounds read low 0.951 | S. cerevisiae deletion strains, locus YLR371W, strain rom2, active compounds read low 1 | S. cerevisiae deletion strains, locus YLR384C, strain iki3, active compounds read low 0.97 | S. cerevisiae deletion strains, locus YLR418C, strain cdc73, active compounds read low 0.998 | S. cerevisiae deletion strains, locus YML016C, strain PPZ1, active compounds read low 1.01 | S. cerevisiae deletion strains, locus YML032C, strain rad52, active compounds read low 0.994 | S. cerevisiae deletion strains, locus YML120C, strain ndi1, active compounds read low 0.995 | S. cerevisiae deletion strains, locus YML124C, strain tub3, active compounds read low 1 | S. cerevisiae deletion strains, locus YMR058W, strain fet3, active compounds read low 0.968 | S. cerevisiae deletion strains, locus YMR078C, strain ctf18, active compounds read low 1.01 | S. cerevisiae deletion strains, locus YMR125W, strain sto1, active compounds read low 0.964 | S. cerevisiae deletion strains, locus YMR129W, active compounds read low 0.967 | S. cerevisiae deletion strains, locus YMR205C, strain PFK2, active compounds read low 0.993 | S. cerevisiae deletion strains, locus YMR223W, strain ubp8, active compounds read low 1.01 | S. cerevisiae deletion strains, locus YMR231W, strain pep5, active compounds read low 0.985 | S. cerevisiae deletion strains, locus YMR307W, strain GAS1, active compounds read low 0.926 | S. cerevisiae deletion strains, locus YNL067W, strain RPL9B, active compounds read low 1.02 | S. cerevisiae deletion strains, locus YNL071W, strain lat1, active compounds read low 0.977 | S. cerevisiae deletion strains, locus YNL128W, strain TEP1, active compounds read low 1.03 | S. cerevisiae deletion strains, locus YNL183C, strain NPR1, active compounds read low 0.975 | S. cerevisiae deletion strains, locus YNL209W, strain ssb2, active compounds read low 0.956 | S. cerevisiae deletion strains, locus YNL233W, strain BNI4, active compounds read low 1.01 | S. cerevisiae deletion strains, locus YNL248C, strain rpa49, active compounds read low 0.907 | S. cerevisiae deletion strains, locus YNL250W, strain rad50, active compounds read low 0.998 | S. cerevisiae deletion strains, locus YNL271C, strain bni1, active compounds read low 1.03 | S. cerevisiae deletion strains, locus YNL298W, strain CLA4, active compounds read low 1.01 | S. cerevisiae deletion strains, locus YNL307C, strain MCK1, active compounds read low 1 | S. cerevisiae deletion strains, locus YNL322C, strain KRE1 (second series), active compounds read low 0.97 | S. cerevisiae deletion strains, locus YNR049C, strain mso1, active compounds read low 0.946 | S. cerevisiae deletion strains, locus YNR052C, strain pop2, active compounds read low 1 | S. cerevisiae deletion strains, locus YOL006C, strain TOP1, active compounds read low 1.04 | S. cerevisiae deletion strains, locus YOL012C, strain htz1 0.815 | S. cerevisiae deletion strains, locus YOL147C, strain pex11, active compounds read low 1.01 | S. cerevisiae deletion strains, locus YOR001W, strain rrp6, active compounds read low 1 | S. cerevisiae deletion strains, locus YOR061W, strain CKA2, active compounds read low 1.02 | S. cerevisiae deletion strains, locus YOR069W, strain VPS5, active compounds read low 1.01 | S. cerevisiae deletion strains, locus YOR070C, strain gyp1, active compounds read low 0.981 | S. cerevisiae deletion strains, locus YOR080W, strain dia2, active compounds read low 0.959 | S. cerevisiae deletion strains, locus YOR083W, strain WHI5, active compounds read low 0.917 | S. cerevisiae deletion strains, locus YOR106W, strain vam3, active compounds read low 0.914 | S. cerevisiae deletion strains, locus YOR136W, strain idh2, active compounds read low 0.995 | S. cerevisiae deletion strains, locus YOR144C, strain elg1, active compounds read low 0.998 | S. cerevisiae deletion strains, locus YOR184W, strain ser1, active compounds read low 0.999 | S. cerevisiae deletion strains, locus YOR231W, strain MKK1, active compounds read low 1.02 | S. cerevisiae deletion strains, locus YOR265W, strain rbl2, active compounds read low 0.962 | S. cerevisiae deletion strains, locus YOR270C, strain vph1, active compounds read low 0.951 | S. cerevisiae deletion strains, locus YOR290C, strain snf2, active compounds read low 0.92 | S. cerevisiae deletion strains, locus YOR316C, strain cot1, active compounds read low 1 | S. cerevisiae deletion strains, locus YPL051W, strain arl3, active compounds read low 0.947 | S. cerevisiae deletion strains, locus YPL055C, strain LGE1, active compounds read low 1.02 | S. cerevisiae deletion strains, locus YPL078C, strain atp4, active compounds read low 0.953 | S. cerevisiae deletion strains, locus YPL106C, strain sse1, active compounds read low 0.976 | S. cerevisiae deletion strains, locus YPL240C, strain hsp82, active compounds read low 0.974 | S. cerevisiae deletion strains, locus YPL256C, strain CLN2, active compounds read low 1.05 | S. cerevisiae deletion strains, locus YPR119W, strain clb2, active compounds read low 1.01 | S. cerevisiae deletion strains, locus YPR141C, strain kar3, active compounds read low 1 | S. cerevisiae deletion strains, locus YPR163C, strain tif3, active compounds read low 0.999 | S. cerevisiae deletion strains, locus YPR167C, strain met16, active compounds read low 1.02 | S. cerevisiae deletion strains, strain wtn01, active compounds read low 1.01 | S. cerevisiae strains, strain wild type, active compounds read low 1.02
